PPARg SRC3 recr – PPARgamma-driven SRC-3 recruitment agonism | P37231 | biochemical PPARgamma/SRC-3 coactivator recruitment assay | activation, % at 8 µM | 0.26% of 200,000 active; in the data active = activation above about 23%;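 also: 0% = DMSO and 100% = reference agonist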
Target sequence (P37231 whole entry, looked up): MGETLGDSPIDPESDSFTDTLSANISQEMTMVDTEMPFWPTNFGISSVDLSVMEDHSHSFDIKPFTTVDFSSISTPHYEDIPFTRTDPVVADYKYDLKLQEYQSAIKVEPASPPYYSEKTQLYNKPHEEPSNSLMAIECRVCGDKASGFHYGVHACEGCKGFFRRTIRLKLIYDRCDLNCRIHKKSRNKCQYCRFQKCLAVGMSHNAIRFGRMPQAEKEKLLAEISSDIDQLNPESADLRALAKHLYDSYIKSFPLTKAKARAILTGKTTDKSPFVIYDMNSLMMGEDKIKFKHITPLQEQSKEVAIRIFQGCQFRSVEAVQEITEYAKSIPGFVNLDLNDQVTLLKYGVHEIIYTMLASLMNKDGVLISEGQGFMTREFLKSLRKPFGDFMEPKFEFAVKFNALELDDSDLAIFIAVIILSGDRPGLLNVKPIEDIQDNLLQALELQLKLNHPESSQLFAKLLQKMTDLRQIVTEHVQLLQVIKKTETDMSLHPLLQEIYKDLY
SRC3 TRFRET art – flags TR-FRET format artefacts in PPARgamma SRC-3 recruitment agonist screen; 0.39% of 99,000 active; TR-FRET ratio at 8 µM; TR-FRET artefact counter-screen, PPARgamma/SRC-3 format; hits give high values; AID 1048; in the data active = TR-FRET ratio above about 2000
SRC1 TRFRET art – TR-FRET artefact, counter-screen to PPARgamma/SRC-1 agonist assay. TR-FRET detection artefact counter-screen, emission ratio; hits give high values. TR-FRET ratio at 8 µM. 0.34% of 99,000 active; in the data active = TR-FRET ratio above about 2300
SRC2 TRFRET art – TR-FRET artefact, counter-screen to PPARgamma/SRC-2 agonist assay; 0.4% of 200,000 active; TR-FRET ratio at 8 µM; hits give high values; in the data active = TR-FRET ratio above about 2000
PPARg SRC2 recr – agonists of SRC-2 recruitment by human PPARgamma; activation, % at 8 µM; 0.34% of 200,000 active; PPARgamma LBD-SRC-2 recruitment, biochemical; P37231;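 also: 0% = vehicle and 100% = reference agonist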
PPARg SRC1 recr – promotes SRC-1 coactivator recruitment by human PPARgamma; PPARgamma-SRC-1 coactivator recruitment biochemical assay; activation, % at 8 µM; 0.41% of 200,000 active; in the data active = activation above about 19%;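 also: 0% = DMSO and 100% = reference agonist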
PPARg SRC2 conf – confirmation of agonists of SRC-2 recruitment by human PPARgamma | shares compounds with PPARg SRC3 recr | biochemical SRC-2 recruitment by PPARgamma | activation, % at 8 µM | 52% of 790 active;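 also: 0% = vehicle alone and 100% = reference agonist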
PPARg SRC1 ag – confirmation of agonists of SRC-1 recruitment by human PPARgamma. 43% of 790 active. PPARgamma–SRC-1 coactivator recruitment biochemical assay. activation, % at 8 µM. shares compounds with PPARg SRC3 recr; in the data active = activation above about 20%;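 also: 0% = vehicle wells and 100% = reference agonist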
PPARg SRC3 ag – human PPARgamma SRC-3 recruitment agonism, confirmation; activation, % at 8 µM; shares compounds with PPARg SRC3 recr; 29% of 790 active; biochemical PPARgamma-SRC-3 coactivator recruitment, agonist mode; in the data active = activation above about 24%;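 also: 0% = vehicle wells and 100% = reference agonist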
The depositor's hits bear a star; x = no result shown. Hits are enriched below; roughly 0.9% of the tested compounds scored in any of these assays. Rule as the data show it, unless noted: active = activation above about 22%; inactive = the rest.

SMILES	PPARg SRC3 recr	SRC3 TRFRET art	SRC1 TRFRET art	SRC2 TRFRET art	PPARg SRC2 recr	PPARg SRC1 recr	PPARg SRC2 conf	PPARg SRC1 ag	PPARg SRC3 ag
O=c1c2oc3ccccc3c2ncn1Cc1cccc(Cl)c1	0	1540	1630	1416	-2	3	x	x	x
COc1cc(C(=O)N2CCN(C(=O)c3ccco3)CC2)c([N+](=O)[O-])cc1OC	1	1656	2062	1547	2	-3	x	x	x
O=C(CSc1ncn[nH]1)CSc1ncn[nH]1	-1	1287	1658	1481	3	4	x	x	x
O=S(=O)(NCC1CCCO1)c1ccc(S(=O)(=O)N(Cc2ccc(F)cc2)Cc2ccco2)cc1 (stereo not given)	7	1544	2007	1646	20	4	x	x	x
CCOC(=O)N1CCN(C(=O)c2cn(CC)c3ccc(S(=O)(=O)N4CC(C)CC(C)C4)cc3c2=O)CC1 (stereo not given)	2	1730	1676	1641	1	-2	x	x	x
CCOc1cc(C=O)cc(Cl)c1OCC(N)=O	7	1618	1807	1599	-10	-4	x	x	x
CC(C)Sc1nc2sc3c(c2c2nnc(SCC(=O)NCc4ccco4)n12)CCCC3	11	x	x	1699	10	19*	9	0	5
Cc1ccc(C(=O)NCC(=O)OCC(=O)Nc2ccccc2C#N)s1	3	1689	2190	1770	4	2	x	x	x
CC(C)Cn1cc(F)c(=O)n(CC(C)C)c1=O	4	1463	2267	1686	7	-1	x	x	x
COC(=O)CSc1ncnc2c1sc1nc3c(cc12)COC(C)(C)C3	12	1809	2109	1748	24*	13	17	15	12
O=c1c2oc3ccccc3c2ncn1Cc1ccccc1F	1	x	x	1439	6	-1	x	x	x
CCOc1cc(CNc2ccc(N(C)C)cc2)cc(Br)c1OCC(=O)NC(C)(C)C	128*	x	x	3290*	123*	55*	3	0	3
CCN(CC)S(=O)(=O)c1ccc2[nH]c(=O)cc(C(=O)Nc3cccc(C(C)=O)c3)c2c1	0	1693	2159	1643	-2	7	x	x	x
COc1ccc(CC(=O)NCc2nnc(SCCOc3ccccc3)n2C)cc1	3	x	x	1523	10	19*	3	1	2
Cc1cc(C)n(-c2ccc(C(=O)NC3CCCCC3)cc2)n1	-1	1556	1698	1598	-6	1	x	x	x
CCN(CC)CCNC(=S)NC(=O)c1cn(-c2ccccc2)nc1-c1ccc(OC)cc1	2	1886	1873	1839	0	9	x	x	x
Oc1ccccc1CNc1ccc2c(c1)OCCO2	7	1582	2053	1679	12	21*	5	3	3
CNC(=S)N1N=C(c2ccc(Br)cc2)CC1c1ccc(N(C)C)cc1 (stereo not given)	29*	4796*	4829*	3604*	20	27*	41*	29*	26*
OCCSc1ncnc2c1oc1ccccc12	7	x	x	1920	23*	12	28*	22*	18
Cc1oc(-c2cccc3ccccc23)nc1CN1CCC[C@H]1CO	1	1424	1701	1392	-10	-12	x	x	x
Cc1ccc(-c2cc(-c3ccccc3)c(C#N)c(N)n2)o1	-4	x	x	1836	5	8	x	x	x
CCc1nnc(NC(=O)CSc2ncnc3c2oc2ccccc23)s1	5	x	x	1593	11	86*	x	x	x
CSc1nc2sccc2c(=O)[nH]1	1	1619	1900	1538	-2	-3	x	x	x
CCN(CC)c1ccc(C=Nc2ccccc2)c(O)c1	10	x	x	1517	6	-4	x	x	x
O=C(Nc1ccc2ccccc2c1)c1cn(-c2ccccc2)nc1-c1cccs1	14	x	x	2107*	9	11	x	x	x
SMILES	PPARg SRC3 recr	SRC3 TRFRET art	SRC1 TRFRET art	SRC2 TRFRET art	PPARg SRC2 recr	PPARg SRC1 recr	PPARg SRC2 conf	PPARg SRC1 ag	PPARg SRC3 ag
O=C(NCc1n[nH]c(=S)n1-c1ccc(Br)cc1)c1ccc(S(=O)(=O)N2CCCC2)cc1	0	1545	1793	1416	3	5	x	x	x
COc1ccc(CNC(=O)COC(=O)c2cc(-c3ccc(Cl)s3)nc3ccccc23)cc1	17	x	x	2696*	23*	13	20	16	12
Cc1ccc(CN2C(=O)C3CCCN3c3ccc(C#N)cc32)cc1 (stereo not given)	29*	x	x	1578	16	7	12	14	8
COC(=O)CNc1n[nH]c(=S)[nH]c1=O	156*	x	x	4234*	121*	100*	119*	86*	82*
NS(=O)(=O)c1ccc(NCc2cc(Cl)ccc2OCc2ccc(F)cc2)cc1	-1	1539	2184	1397	5	2	x	x	x
CCN(CC)S(=O)(=O)c1ccc(C(=O)NCc2ccc3c(c2)cc(C)n3C)cc1	49*	x	x	4972*	75*	26*	158*	120*	102*
CCN1CCN(C(=O)CSc2cc(=O)n(CC)c3ccccc23)CC1	41*	x	x	2006*	44*	23*	26*	17	18
COCCNc1nc2ccccc2nc1NS(=O)(=O)c1ccc(C)cc1C	23	x	x	2002*	23*	18	24*	17	14
CN(C)c1ccc(N/C=C/C(=O)c2ccccc2)cc1	21	x	x	1663	13	9	x	x	x
CC1(C)CC(=O)C(C=Nc2ccccc2C(=O)O)=C(O)C1	4	x	x	1972*	0	6	x	x	x
COc1ccc(-c2nc(-c3cccs3)c(-c3cccs3)[nH]2)cc1O	90*	x	x	3397*	89*	63*	56*	44*	40*
CCCN(CCC)CCCNC(=O)c1cc2c(=O)[nH]c3ccccc3c2n1C	-1	1380	1663	1538	3	-2	x	x	x
Cc1cc(C)n(CCc2nc(-c3ccco3)cs2)n1	-3	x	x	1596	6	-6	x	x	x
Clc1cccc(-c2ccc(C=Nc3ccc(N4CCOCC4)cc3)o2)c1Cl	20	1962	2633*	2206*	27*	24*	36*	29*	23
O=C(Nc1nc(-c2ccc(S(=O)(=O)N3CCCC3)cc2)cs1)C1COc2ccccc2O1 (stereo not given)	33*	x	x	2533*	22*	20*	34*	27*	20
CS(=O)(=O)Nc1ccccc1C(=O)NCc1ccco1	26*	x	x	1638	20	1	7	4	5
